The results in this text go back to PubChem BioAssay (EPA / NIEHS).

Calls of active or inactive are those of the source. The calls were made as follows: active = hit-call score of the fitted dose curve at least 0.9, where 1 is the maximum; inactive = score below 0.9.

Read-out in the assay: DNA damage-inducible transcript 3 (DDIT3), DDIT3 (gene 1649)
In words: LTEA_HepaRG_DDIT3: Life Technologies and Expression Analysis (LTEA) Assay for DNA damage-inducible transcript 3 (DDIT3) using HepaRG (AID 2283488). Conditions: mRNA level, 48 h; actives raise or lower the signal. Here is the method:
LTEA_HepaRG is a cell based, multiplexed-readout assay that uses HepaRG, a human liver cell line, with measurements taken at 48 hours after chemical dosing on a 96-well plate.LTEA_HepaRG_DDIT3 is one of 102 assay component(s) measured in the LTEA HepaRG cell culture assay. It is a marker of Oxidative Stress.Data from the assay component LTEA_HepaRG_DDIT3 was analyzed into 1 endpoint. This assay endpoint, LTEA_HepaRG_DDIT3, was analyzed with bidirectional fitting relative to DMSO as the negative control and baseline of activity. Using a type of inducible reporter, measures of mRNA induction for gain or loss-of-signal activity can be used to understand regulation of transcription factor activity. To generalize the intended target to other relatable targets, this assay endpoint is annotated to the dna binding intended target family, where the subfamily is basic leucine zipper.
A total of 1060 chemcials from the ToxCast library were tested in eight-point concentration-response experiments. Cell culture and cytotoxicity assays were conducted at Thermo Fisher Scientific's Custom Services facility (Madison, WI). A single lot of human HepaRG cells (Thermo Fisher Scientific, Frederick, MD) was used for the cell culture experiments. 96-well format collagen type I coated plates of human HepaRG cells were prepared using established methods. Briefly, cryopreserved HepaRG cells were thawed, plated at a density of approximately 100,000 cells/well in HepaRG Thaw, Plate, and General Purpose media (HPRG770, Thermo Fisher Scientific), and incubated for 48 hours. 0.5% DMSO was selected as vehicle control to balance the requisite need of DMSO in HepaRG cultures to maintain differentiation (for example, baseline metabolism, proportions of hepatocytes vs. cholangiocytes), while enabling further hepatic receptor pathway activation (for example, PXR and CAR) in response to chemical exposure. 48 hours after plating, the culture medium was replaced with HepaRG Serum-Free Incudtion Media. Cells were exposed to each test chemical in duplicate and maintained in CO2 incubators for another 48 hours. Chemical plates were thawed to room temperature and 200x concentrations of treatment groups were prepared. 8-point conentration-reponse curves were made with the highest exposure at 100 uM, followed by half-log dilutions, all in 0.5% DMSO. Each test plate contained variouse controls, induction positive controls (1mM phenobarbital), cytotoxicity positive controls ([…] aflatoxin B1), vehicle controls (0.5% DMSO), and total lysis controls (0.5% DMSO). Cell morphology images were taken using an Essen IncuCyte FLR automated microscope, with six 96-well plates imaged in about 24 minutes. Images were captured and exported and JPEG files. Spent culture media was transfered to black-well plates for the LDH assay, and remaining media was sorted at -80 C for later use. Cells were treated with RLT buffer and frozen until shipped for gene expression analysis. Total RNA was isolated from the cell suspension in 75 uL of Buffer RLT (Qiagen, Germantown, MD 20874) by Quintiles/Expression Analysis (Durham, NC) using a custom isolation procedure. Total RNA from each plate well was transferred to a preamplification plate. Fluidigm's 96.96 Dynamic ArrayTM (Fluidigm, Amsterdam, the Netherlands) technology was used for gene expression analyses by quantitative reverse transcription polymerase chain reaction (qRT-PCR, performed by Quintiles/Expression Analysis, Durham, NC)89. Standard TaqManTM Assays (Applied Biosystems/ThermoFisher Scientific, Foster City, CA) were used to assess the expression of 93 genes selected based on their selectivity and sensitivity to important hepatic receptors known to be modulated by environmental chemicals; importance in human hepatocyte functionality; and hepatotoxicity. […]
On to `CC(C)(O)c1ccc(CNC(=O)c2cccnc2Oc2ccc(F)cc2)cc1`, for which the call was inactive.
`CC(=O)[C@@]1(O)CC[C@H]2[C@@H]3CCC4=CC(=O)CC[C@]4(C)[C@H]3CC[C@@]21C`: the outcome was inactive.
On the same count and under the same terms, under `O=C1OC(c2ccc(O)cc2)(c2ccc(O)cc2)c2ccccc21` stands “inactive”; under `O=C1c2c(O)cccc2Cc2cccc(O)c21`, “inactive”; under `CC1=C(C)S(=O)(=O)CCS1(=O)=O`, “inactive”.
With `COc1ccc(C(=O)Nc2nc3ccccc3c(NCc3ccccc3)c2C#N)cc1`, the result was inactive.
For `COC(=O)CCC(=O)OC`, the call was inactive.
For the molecule `CCCCCCC(CCCCCCCCCCC(=O)OCC(COC(C)=O)OC(C)=O)OC(C)=O` (stereo not given), the call was inactive.
As to `CCCCC(CC)COP(=O)(OCC(CC)CCCC)OCC(CC)CCCC` (stereo not given), the call was inactive.
Still for that read-out and setting: under `Cc1cc(Cc2ccc(N)c(C)c2)ccc1N` stands “inactive”.
As to `CCCCOC(=O)CCCCC(=O)OCCCC`, the call was inactive.
Take `CN(C)CCCN(C)CCCN(C)C`: the outcome was inactive.
Still for that read-out and setting: in the case of `CC(C)c1cccc(C(C)C)c1` it was “inactive”; in that of `O=C1NC(=O)C(c2ccccc2)(c2ccccc2)N1`, “inactive”; in that of `CCCCCCCCCCCCCCOS(=O)(=O)O`, “inactive”.
Still for that read-out and setting: in the case of `CC1(C)C(=O)NC(=O)N1CO` it was “inactive”; in that of `CC(C)NCC(O)c1ccc(O)c(O)c1` (stereo not given), “inactive”.
On the same count and under the same terms, under `O=NO` stands “inactive”.
As to `CC(C)COC(=O)CCCCC(=O)OCC(C)C`, the molecule was classed as inactive.
Usually AC50 stands for the concentration at which the activity in the assay is half-maximal. Take `COC(=O)[C@H]1[C@H]2C[C@@H]3c4[nH]c5cc(OC)ccc5c4CCN3C[C@H]2C[C@@H](OC(=O)c2cc(OC)c(OC)c(OC)c2)[C@@H]1OC`: the concentration at half-maximal activity (AC50) is 55.1 µM (active).
For `Oc1ccccc1O`, the molecule was called inactive.
Take `Cc1ccc(C(C)(C)C)c(O)c1`: the outcome was inactive.
Still for that read-out and setting: in the case of `C=CCc1ccc(OC)c(OC)c1` it was “inactive”.
On to `Nc1nc(=S)c2[nH]cnc2[nH]1`, for which the concentration at half-maximal activity (AC50) was 8.69 µM (active).
Regarding `COC(=O)CCCC(=O)OC`, the result was inactive.
Same read-out and setting: under `O=C(Oc1ccccc1)c1cccc(C(=O)Oc2ccccc2)c1` stands “inactive”; under `Cc1c(C)c2c(c(C)c1O)CCC(C)(COc1ccc(CC3SC(=O)NC3=O)cc1)O2` (stereo not given), “inactive”.
As for `O=C(NS(=O)(=O)/C=C/c1cccs1)c1ccc(F)cc1Br`, the molecule was classed as inactive.
Turning to `CCc1nc(N)nc(N)c1-c1ccc(Cl)cc1`, the AC50 is 77.8 µM (active).
On to `O=C1O[C@H]([C@H](O)CO)C(O)=C1O`, for which the molecule was classed as inactive.
For `CC(=O)OCC(COC(C)=O)OC(C)=O`, the call was inactive.
As to `CC(=O)S[C@H](C(=O)N[C@H]1Cc2ccccc2[C@H]2CCC[C@@H](C(=O)O)N2C1=O)C(C)C`, the result was inactive.
`CCCCCCCC(=O)OC`: the molecule was classed as inactive.
As for `Nc1nc(Cl)nc2c1ncn2[C@H]1C[C@H](O)[C@@H](CO)O1`, the result was inactive.
Still for that read-out and setting: under `O=C1CCCCC1` stands “inactive”; under `CCCCc1nc2cccnc2n1Cc1ccc(-c2ccccc2-c2nnn[nH]2)cc1`, “inactive”.
The same measure, in the same setting: under `O=[Si]=O` stands “inactive”.
`CC(C)c1cccc(C(C)C)c1NC(=O)NS(=O)(=O)c1cc(C(C)(C)O)co1`: the outcome was inactive.
On to `CSc1ccc(Oc2ccc(S(N)(=O)=O)cc2CN(C)C)cc1C`, for which the AC50 is 75.2 µM (active).
Same read-out and setting: in the case of `CN(C)C(=O)NC1(c2ccccc2)CCN(CC[C@@]2(c3ccc(F)c(F)c3)CN(C(=O)c3ccccc3)CCO2)CC1` it was 56.6 µM (active).
